Experiments:
Test in all cases: log2 ratio of Biotin-Ahx-Ub-VS probe labelling (fragment/DMSO); higher = less target engagement (more negative = stronger competition), active = hit call of the paper (q ≤ 0.05, log2 ratio ≤ -1)
Details in all cases: compound concentration: 200 uM; treatment time: 3 h
USP34 = USP34 (UniProt Q70CQ2)
Summary of the method: (§1)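 Labelled DUBs were enriched with NeutrAvidin, digested with LysC and trypsin, and run by diaPASEF LC-MS/MS. The labelling used Biotin-Ahx-Ub-VS at 0.5 µM final for 1 h on HEK293T lysate (495 µg per sample) previously treated in triplicate with fragment at 200 µM or vehicle for 3 h. Values are average log2 fragment/vehicle ratios by unpaired t-test on global-median-normalised Spectronaut quantities of proteins with ≥2 unique peptides.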

USP36 = target: T1, USP36 (UniProt Q9P275)
T1 sequence (whole entry): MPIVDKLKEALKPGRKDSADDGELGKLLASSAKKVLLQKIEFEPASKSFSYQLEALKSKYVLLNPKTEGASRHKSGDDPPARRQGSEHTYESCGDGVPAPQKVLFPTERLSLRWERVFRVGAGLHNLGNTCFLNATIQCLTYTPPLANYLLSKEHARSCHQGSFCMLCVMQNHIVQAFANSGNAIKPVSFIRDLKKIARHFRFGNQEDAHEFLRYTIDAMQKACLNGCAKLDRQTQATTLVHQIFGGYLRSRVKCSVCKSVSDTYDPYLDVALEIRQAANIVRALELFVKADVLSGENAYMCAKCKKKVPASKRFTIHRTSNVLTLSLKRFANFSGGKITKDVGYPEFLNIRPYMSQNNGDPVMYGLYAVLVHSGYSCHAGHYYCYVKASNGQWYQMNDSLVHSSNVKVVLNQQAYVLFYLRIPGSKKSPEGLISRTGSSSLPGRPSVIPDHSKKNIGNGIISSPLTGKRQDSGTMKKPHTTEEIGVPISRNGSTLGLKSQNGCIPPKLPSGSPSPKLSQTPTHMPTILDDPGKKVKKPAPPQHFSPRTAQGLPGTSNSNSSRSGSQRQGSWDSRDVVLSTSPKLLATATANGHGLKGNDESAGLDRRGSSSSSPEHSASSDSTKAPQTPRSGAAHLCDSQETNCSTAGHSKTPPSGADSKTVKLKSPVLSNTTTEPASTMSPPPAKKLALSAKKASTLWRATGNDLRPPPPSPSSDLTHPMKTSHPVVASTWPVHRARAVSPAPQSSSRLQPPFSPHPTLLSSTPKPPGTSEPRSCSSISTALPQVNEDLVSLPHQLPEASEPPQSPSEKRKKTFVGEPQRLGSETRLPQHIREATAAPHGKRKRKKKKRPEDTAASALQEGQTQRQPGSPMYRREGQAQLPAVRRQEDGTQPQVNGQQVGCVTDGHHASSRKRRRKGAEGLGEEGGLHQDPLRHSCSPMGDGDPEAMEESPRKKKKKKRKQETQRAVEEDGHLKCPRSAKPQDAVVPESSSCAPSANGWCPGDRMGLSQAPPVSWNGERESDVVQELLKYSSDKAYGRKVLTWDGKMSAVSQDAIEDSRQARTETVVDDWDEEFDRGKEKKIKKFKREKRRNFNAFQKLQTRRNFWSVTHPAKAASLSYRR
Summary of the method: as §1

USP38 = target: T2, USP38 (UniProt Q8NB14)
T2 sequence (whole entry): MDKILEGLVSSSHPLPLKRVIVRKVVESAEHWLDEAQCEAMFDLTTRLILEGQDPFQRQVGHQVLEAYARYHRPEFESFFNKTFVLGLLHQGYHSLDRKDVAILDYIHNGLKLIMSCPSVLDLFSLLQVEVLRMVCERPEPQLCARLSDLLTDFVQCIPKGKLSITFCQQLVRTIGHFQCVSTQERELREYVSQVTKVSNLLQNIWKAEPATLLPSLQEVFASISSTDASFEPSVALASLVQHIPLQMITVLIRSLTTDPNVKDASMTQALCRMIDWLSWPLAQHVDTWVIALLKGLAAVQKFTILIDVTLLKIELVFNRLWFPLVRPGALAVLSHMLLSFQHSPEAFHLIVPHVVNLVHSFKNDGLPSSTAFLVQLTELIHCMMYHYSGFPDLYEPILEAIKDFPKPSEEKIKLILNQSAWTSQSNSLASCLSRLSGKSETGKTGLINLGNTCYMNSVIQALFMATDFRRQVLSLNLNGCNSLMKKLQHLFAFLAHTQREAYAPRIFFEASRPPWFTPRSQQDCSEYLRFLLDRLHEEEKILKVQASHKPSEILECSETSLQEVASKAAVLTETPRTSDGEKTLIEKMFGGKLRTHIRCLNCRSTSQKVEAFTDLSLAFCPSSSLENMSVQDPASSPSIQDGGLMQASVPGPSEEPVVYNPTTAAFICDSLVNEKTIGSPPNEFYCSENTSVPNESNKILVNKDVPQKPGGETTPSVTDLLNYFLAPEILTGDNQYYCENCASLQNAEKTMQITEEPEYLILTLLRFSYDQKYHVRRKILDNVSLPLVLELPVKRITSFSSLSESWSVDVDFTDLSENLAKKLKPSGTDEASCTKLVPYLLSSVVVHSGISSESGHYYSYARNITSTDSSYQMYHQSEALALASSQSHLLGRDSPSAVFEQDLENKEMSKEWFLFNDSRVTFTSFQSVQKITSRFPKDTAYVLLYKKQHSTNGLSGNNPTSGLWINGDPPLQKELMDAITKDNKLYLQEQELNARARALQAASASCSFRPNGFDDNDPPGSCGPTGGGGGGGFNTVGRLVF
Summary of the method: as §1

USP39 = target: T3, USP39 (UniProt Q53GS9)
T3 sequence (whole entry): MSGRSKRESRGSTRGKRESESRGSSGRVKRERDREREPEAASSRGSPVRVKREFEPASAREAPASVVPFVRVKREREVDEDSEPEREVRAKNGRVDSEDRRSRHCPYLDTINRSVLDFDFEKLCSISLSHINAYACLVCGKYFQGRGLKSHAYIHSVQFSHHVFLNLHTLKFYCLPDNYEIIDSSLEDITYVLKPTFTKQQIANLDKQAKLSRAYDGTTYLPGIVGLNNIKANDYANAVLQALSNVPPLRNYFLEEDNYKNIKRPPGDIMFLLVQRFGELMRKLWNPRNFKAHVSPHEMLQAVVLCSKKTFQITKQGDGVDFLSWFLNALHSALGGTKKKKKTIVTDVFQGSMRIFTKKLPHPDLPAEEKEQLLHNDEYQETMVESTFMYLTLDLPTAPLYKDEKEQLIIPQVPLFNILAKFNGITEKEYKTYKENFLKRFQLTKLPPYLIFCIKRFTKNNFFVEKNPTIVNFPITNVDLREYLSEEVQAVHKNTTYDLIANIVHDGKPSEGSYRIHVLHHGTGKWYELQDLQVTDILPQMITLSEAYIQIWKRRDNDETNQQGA
Summary of the method: as §1

USP4 = target: T4, USP4 (UniProt Q13107)
T4 sequence (whole entry): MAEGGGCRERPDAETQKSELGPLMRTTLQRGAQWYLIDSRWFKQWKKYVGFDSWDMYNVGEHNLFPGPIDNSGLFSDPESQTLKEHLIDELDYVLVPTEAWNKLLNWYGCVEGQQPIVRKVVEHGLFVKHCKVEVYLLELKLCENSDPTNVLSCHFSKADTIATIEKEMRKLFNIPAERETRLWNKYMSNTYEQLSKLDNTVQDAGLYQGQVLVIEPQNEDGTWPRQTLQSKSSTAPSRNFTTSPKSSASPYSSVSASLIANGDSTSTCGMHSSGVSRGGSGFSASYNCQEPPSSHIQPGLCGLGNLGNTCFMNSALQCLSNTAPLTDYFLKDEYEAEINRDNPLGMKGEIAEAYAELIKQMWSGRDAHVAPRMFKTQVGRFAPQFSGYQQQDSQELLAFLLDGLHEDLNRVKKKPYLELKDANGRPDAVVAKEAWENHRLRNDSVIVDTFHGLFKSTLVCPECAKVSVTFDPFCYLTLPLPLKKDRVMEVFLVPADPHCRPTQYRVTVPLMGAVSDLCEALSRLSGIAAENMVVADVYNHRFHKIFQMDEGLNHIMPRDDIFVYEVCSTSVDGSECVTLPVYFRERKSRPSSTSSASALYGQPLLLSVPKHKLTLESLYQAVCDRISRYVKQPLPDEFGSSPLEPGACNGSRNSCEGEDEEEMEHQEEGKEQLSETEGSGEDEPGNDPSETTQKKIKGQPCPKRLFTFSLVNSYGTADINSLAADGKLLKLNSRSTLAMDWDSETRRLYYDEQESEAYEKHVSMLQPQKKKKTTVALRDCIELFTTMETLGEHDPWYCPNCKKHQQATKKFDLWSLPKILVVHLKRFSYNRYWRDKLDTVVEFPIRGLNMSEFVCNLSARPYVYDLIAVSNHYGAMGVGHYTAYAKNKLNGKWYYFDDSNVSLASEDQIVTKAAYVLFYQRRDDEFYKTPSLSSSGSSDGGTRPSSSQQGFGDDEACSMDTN
Summary of the method: as §1

Measured: log2 ratio of Biotin-Ahx-Ub-VS probe labelling

Sequence of USP34 (Q70CQ2 whole entry, the tested form may be a part): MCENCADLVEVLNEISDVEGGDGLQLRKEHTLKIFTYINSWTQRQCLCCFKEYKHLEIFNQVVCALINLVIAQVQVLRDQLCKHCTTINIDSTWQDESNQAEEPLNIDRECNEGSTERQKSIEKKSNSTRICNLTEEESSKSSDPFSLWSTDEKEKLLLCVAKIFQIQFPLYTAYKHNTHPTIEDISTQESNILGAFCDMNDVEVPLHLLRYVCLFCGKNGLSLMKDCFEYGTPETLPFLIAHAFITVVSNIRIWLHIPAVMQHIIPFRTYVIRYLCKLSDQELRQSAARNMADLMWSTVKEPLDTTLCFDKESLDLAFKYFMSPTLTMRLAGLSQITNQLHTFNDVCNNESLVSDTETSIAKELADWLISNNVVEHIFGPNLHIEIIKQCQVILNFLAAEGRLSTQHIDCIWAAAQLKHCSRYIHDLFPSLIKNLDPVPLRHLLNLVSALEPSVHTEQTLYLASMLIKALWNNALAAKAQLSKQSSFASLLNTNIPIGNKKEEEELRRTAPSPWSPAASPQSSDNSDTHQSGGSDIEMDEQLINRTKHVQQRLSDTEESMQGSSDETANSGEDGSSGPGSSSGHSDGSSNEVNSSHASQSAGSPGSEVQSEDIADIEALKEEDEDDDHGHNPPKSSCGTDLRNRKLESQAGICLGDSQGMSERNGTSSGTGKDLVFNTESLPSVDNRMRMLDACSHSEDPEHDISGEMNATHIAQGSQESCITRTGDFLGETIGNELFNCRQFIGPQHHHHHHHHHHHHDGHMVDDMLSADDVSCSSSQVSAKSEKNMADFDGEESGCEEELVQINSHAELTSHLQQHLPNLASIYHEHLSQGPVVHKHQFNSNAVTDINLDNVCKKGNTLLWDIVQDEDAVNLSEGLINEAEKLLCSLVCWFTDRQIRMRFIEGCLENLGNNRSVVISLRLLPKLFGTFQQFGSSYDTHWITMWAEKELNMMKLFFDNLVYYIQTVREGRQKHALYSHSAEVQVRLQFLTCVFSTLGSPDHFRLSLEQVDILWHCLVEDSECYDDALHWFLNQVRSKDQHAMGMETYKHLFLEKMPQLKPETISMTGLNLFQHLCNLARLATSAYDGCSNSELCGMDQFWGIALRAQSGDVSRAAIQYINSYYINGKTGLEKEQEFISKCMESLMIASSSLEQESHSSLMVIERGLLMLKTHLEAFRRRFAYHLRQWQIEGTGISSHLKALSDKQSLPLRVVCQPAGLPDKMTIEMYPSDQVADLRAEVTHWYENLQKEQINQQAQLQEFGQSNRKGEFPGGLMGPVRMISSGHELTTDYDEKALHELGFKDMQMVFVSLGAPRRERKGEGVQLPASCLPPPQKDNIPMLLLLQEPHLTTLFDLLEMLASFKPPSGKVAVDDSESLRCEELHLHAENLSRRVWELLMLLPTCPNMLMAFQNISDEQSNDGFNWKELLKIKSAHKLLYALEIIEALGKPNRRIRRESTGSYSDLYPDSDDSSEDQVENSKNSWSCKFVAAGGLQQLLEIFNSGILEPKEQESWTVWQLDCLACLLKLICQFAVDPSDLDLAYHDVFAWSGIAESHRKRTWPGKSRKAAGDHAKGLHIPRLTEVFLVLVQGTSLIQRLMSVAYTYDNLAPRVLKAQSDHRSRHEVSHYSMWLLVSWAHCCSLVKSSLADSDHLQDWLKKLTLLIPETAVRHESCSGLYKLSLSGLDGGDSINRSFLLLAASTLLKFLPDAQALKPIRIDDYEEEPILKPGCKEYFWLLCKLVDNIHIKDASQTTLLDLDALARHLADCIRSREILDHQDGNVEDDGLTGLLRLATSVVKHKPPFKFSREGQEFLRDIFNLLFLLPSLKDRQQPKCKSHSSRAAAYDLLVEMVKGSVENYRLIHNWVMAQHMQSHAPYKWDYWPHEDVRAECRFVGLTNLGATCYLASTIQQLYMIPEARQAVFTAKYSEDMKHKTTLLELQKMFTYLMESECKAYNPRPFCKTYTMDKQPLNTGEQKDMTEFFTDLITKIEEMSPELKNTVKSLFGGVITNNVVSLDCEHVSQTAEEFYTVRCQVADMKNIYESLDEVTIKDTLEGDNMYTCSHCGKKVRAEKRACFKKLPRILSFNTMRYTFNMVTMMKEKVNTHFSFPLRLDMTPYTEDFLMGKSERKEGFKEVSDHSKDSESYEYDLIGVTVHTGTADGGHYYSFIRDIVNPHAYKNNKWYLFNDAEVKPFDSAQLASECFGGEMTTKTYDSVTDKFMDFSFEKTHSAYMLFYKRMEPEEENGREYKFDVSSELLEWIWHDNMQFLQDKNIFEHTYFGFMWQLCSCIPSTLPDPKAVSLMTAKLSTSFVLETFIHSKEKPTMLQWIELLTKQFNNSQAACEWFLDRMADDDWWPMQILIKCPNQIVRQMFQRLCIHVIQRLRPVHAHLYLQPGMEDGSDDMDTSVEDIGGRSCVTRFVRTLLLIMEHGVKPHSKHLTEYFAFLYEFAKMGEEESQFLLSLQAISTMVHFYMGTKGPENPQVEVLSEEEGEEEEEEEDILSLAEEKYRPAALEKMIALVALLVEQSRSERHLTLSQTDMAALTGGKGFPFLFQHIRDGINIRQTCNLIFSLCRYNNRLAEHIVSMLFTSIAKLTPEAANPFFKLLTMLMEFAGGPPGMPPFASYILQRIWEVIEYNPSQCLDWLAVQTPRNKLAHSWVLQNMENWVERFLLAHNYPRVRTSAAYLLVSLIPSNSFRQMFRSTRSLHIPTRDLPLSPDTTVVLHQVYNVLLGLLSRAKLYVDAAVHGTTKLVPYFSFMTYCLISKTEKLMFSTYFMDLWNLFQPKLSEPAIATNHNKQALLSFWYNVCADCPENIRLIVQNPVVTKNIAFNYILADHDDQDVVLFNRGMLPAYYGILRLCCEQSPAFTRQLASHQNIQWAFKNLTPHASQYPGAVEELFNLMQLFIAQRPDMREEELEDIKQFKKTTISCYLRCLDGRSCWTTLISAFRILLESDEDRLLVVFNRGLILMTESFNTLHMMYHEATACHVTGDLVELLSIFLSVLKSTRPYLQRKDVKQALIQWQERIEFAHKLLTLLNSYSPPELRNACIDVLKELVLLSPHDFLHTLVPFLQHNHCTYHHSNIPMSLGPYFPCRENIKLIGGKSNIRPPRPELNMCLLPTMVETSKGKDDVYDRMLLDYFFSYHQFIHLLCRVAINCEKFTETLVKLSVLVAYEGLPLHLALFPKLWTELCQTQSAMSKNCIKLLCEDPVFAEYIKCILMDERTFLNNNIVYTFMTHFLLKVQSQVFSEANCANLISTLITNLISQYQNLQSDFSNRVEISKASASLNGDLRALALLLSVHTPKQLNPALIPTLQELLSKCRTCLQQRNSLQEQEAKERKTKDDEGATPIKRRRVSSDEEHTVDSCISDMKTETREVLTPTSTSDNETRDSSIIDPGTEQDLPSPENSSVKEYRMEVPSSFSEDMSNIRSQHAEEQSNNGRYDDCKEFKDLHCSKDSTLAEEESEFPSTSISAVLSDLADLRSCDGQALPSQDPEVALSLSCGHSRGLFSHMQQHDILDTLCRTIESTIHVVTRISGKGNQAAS

Cc1ccc(N(CCC#N)C(=O)CCl)cc1C
inactive: USP34 -0.0882 | USP36 -0.062 | USP38 -0.15 | USP39 0.18 | USP4 0.0498

From the supplement of paper PMC11732987, “Enantioselective OTUD7B fragment discovery through chemoproteomics screening and high-throughput optimisation” (Communications Chemistry, 2025)
